The values that follow come from PubChem BioAssay AID492960 (National Center for Advancing Translational Sciences (NCATS), 2010).

Records with an inconclusive call do not appear. Activity calls are given as the source filed them. Calls come from the whole dose curve; as a rule, active = well fitted curve in the direction sought with a large enough effect; inconclusive = small, poorly fitted or top-dose-only effect, or effect the other way, or another doubt; inactive = no such curve, though single readings can be large or run the other way.

A short description of this assay: Secondary Assay for lipid storage modulators: HepG2 cell LDSA assay for probe SAR. Conditions: HepG2 lipid droplet BODIPY, laser-scanning cytometry, 18-24 h; series mostly up to 46.1 µM; activity, negative = less lipid: at the top concentration. An outline of the steps:
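Dose-response lipid-storage test: HepG2 cells were fed 400 uM oleic acid with compound for 18-24 h at 24 degrees C. BODIPY 493/503 intensity gave droplet accumulation, and an object ratio was taken against CellTracker Red cell counts. Percent activity was set against 20 uM Triacsin C as full inhibition.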
For `O=C(O)CCc1ccc(NCc2cccc(Oc3ccccc3)c2)cc1`, the “activity, negative = less lipid” value is 1.3% (inactive).

Regarding `CCOc1ccc(CCNC(=O)c2csc(Br)n2)cc1OCC`, the “activity, negative = less lipid” value is -2.6% [at 38.8 µM] (inactive).

Regarding `CCOC(=O)C1CCN(C(=O)C2(NC(=O)Nc3ccccc3Cl)CCCCC2)CC1`, the “activity, negative = less lipid” value is 28.6% (inactive).

Consider `O=C(NC1CCCc2c1cnn2-c1ccc(F)cc1F)C1CCCCN1` (stereo unspecified), for which the “activity, negative = less lipid” value is -13.5% (inactive).

With `O=C(NC1CCCc2c1cnn2-c1ccccc1F)c1cccc2nccnc12` (stereo unspecified), the “activity, negative = less lipid” value is 0% (inactive).

With `O=C(NC1CCCc2c1cnn2-c1ccc(F)cc1F)C1CC1` (stereo unspecified), the “activity, negative = less lipid” value is -7.14% (inactive).

Take `O=C(NC1CCCc2c1cnn2-c1cc(F)cc(F)c1)c1cccc2nccnc12` (stereo unspecified): the “activity, negative = less lipid” value is 19.5% (inactive).

In the case of `CCOC(=O)C1CCN(C(=O)C2(NC(=O)Nc3ccccc3Cl)CC2)CC1`, the “activity, negative = less lipid” value was -15.6% (inactive).

As for `CCOc1ccc(CCNC(=O)c2cc3c(s2)CCC3)cc1OCC`, the “activity, negative = less lipid” value was 58.4% (inactive).

For `COc1ccc(CCNC(=O)c2cc3sccc3n2Cc2ccccc2)cc1OC`, the “activity, negative = less lipid” value was 11.7% (inactive).

Regarding `Cc1csc(NC(=O)CSc2ncc(-c3ccccc3)n2Cc2ccco2)n1`, the “activity, negative = less lipid” value was 18.2% (inactive).

Take `CCOc1ccc(CCNC(=O)c2cc3sccc3n2Cc2ccc(OC(F)F)cc2)cc1OCC`: the “activity, negative = less lipid” value was -20.8% (inactive).

With `CCOC(=O)C1CCN(C(=O)CNC(=O)Nc2ccccc2Cl)CC1`, the “activity, negative = less lipid” value was 16.9% (inactive).

Regarding `CCOc1ccc(CCNC(=O)C2COc3ccccc3O2)cc1OCC` (stereo unspecified), the “activity, negative = less lipid” value is 6.49% (inactive).

Regarding `Cc1ccc(-c2cnc(SCC(=O)Nc3nccs3)n2Cc2ccco2)cc1`, the “activity, negative = less lipid” value is 13% (inactive).

In the case of `COc1ccc(-c2cnc(SCC(=O)Nc3nc(C)cs3)n2Cc2ccco2)cc1`, the “activity, negative = less lipid” value was 20.8% (inactive).

For the compound `CCn1c(-c2ccc(C)cc2)cnc1SCC(=O)Nc1nc(C)cs1`, the “activity, negative = less lipid” value was -3.9% (inactive).

With `CCn1c(C(=O)NCCc2ccc(OC)c(OC)c2)cc2sccc21`, the “activity, negative = less lipid” value is -7.94% (inactive).

Turning to `O=C(NC1CCCc2c1cnn2-c1ccc(F)cc1F)c1cnccn1` (stereo unspecified), the “activity, negative = less lipid” value is 10.3% (inactive).

In the case of `O=C(NC1CCCc2c1cnn2-c1ccc(F)cc1F)c1ccccn1` (stereo unspecified), the Potency entry is “inactive”.

Turning to `O=C(Cc1ccccc1)NC1CCCc2c1cnn2-c1ccc(F)cc1F` (stereo unspecified), the “activity, negative = less lipid” value is 5.04% (inactive).

Consider `CCOc1ccc(CCNC(=O)c2cccc(C(=O)c3ccccc3)c2)cc1OCC`, for which the “activity, negative = less lipid” value was 11.7% (inactive).

Take `Cc1cc(SCc2sc(-c3ccc(C(F)(F)F)cc3)nc2C)ccc1OCC(=O)O`: the “activity, negative = less lipid” value is 1.3% (inactive).

Take `CCOc1ccc(CCNC(=O)c2cccs2)cc1OCC`: the “activity, negative = less lipid” value was 40.3% (inactive).

With `CCOC(=O)C1CCN(C(=O)C2(NC(=O)Nc3ccccc3Cl)CCC2)CC1`, the “activity, negative = less lipid” value is 1.3% (inactive).

For `CCOc1ccc(CCNC(C)=O)cc1OCC`, the “activity, negative = less lipid” value was 15.6% (inactive).

Take `CCOC(=O)C1CCN(C(=O)C2(NC(=O)NCc3ccccc3)CCCCC2)CC1`: the “activity, negative = less lipid” value was -15.6% (inactive).

With `CCOc1ccc(CCNC(=O)c2cc3sccc3[nH]2)cc1OCC`, the “activity, negative = less lipid” value is 15.8% (inactive).

`CCOc1ccc(CCNC(=O)c2cc3sccc3n2CC=C(C)C)cc1OCC`: the “activity, negative = less lipid” value was -19.5% (inactive).

Take `CCOc1ccc(CCNC(=O)c2cc3sccc3n2CC)cc1OCC`: the Potency was 11.2 µM (active).

Take `CCOc1ccc(NC(=O)NC2(C(=O)N3CCCCC3)CCCCC2)cc1`: the “activity, negative = less lipid” value is -9.09% (inactive).
